Measurements: PubChem BioAssay AID1159580 (chemical genetic matrix, 2015)
About 2,000 (36%) of roughly 5,500 compounds were called active. Inconclusive results (about 18%) are left out. This is one part of the list. Unmarked numbers belong to inactive results. Rule as the data show it: active = normalized growth mostly below about 0.91 (no sharp cut-off); inconclusive = no clear call, values can overlap the other calls; inactive = mostly above about 0.92.

Assay: chemical genetic growth profiling, strain panel (AID 1159580);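 also: tested at 20 µM; growth read once vehicle control cultures reached saturation at 30 °C; 1 = growth at the plate median or of vehicle wells; lower values mean less growth of the strain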
Conditions: S. cerevisiae deletion strains, growth OD

O=c1[nH]c(=O)c2nc3ccccc3nc2[nH]1
normalized growth (locus YAL040C, strain CLN3, active compounds read low): 0.979 | normalized growth (locus YER002W, strain NOP16, active compounds read low): 1 | normalized growth (locus YGR078C, strain PAC10, active compounds read low): 1.01 | normalized growth (locus YMR307W, strain GAS1, active compounds read low): 0.994 | normalized growth (locus YNL153C, strain GIM3, active compounds read low): 1.01 | normalized growth (locus YNL175C, strain NOP13, active compounds read low): 0.98 | normalized growth (locus YNL197C, strain WHI3, active compounds read low): 0.971 | normalized growth (locus YNL224C, strain SQS1, active compounds read low): 0.999 | normalized growth (locus YOR083W, strain WHI5 (second series), active compounds read low): 0.997 | normalized growth (locus YPL241C, strain CIN2, active compounds read low): 1

O=[N+]([O-])c1ccc(-c2noc(-c3ccno3)n2)o1
normalized growth (locus YAR019C, strain CDC15, active compounds read low): 0.0919 (active) | normalized growth (locus YBL105C, strain PKC1, active compounds read low): 0.118 (active) | normalized growth (locus YBR135W, strain CKS1, active compounds read low): 0.133 (active) | normalized growth (locus YBR136W, strain MEC1, active compounds read low): 0.119 (active) | normalized growth (locus YBR160W, strain CDC28, active compounds read low): 0.121 (active) | normalized growth (locus YDL017W, strain CDC7, active compounds read low): 0.122 (active) | normalized growth (locus YDL028C, strain MPS1, active compounds read low): 0.128 (active) | normalized growth (locus YDL101C, strain DUN1, active compounds read low): 0.143 (active) | normalized growth (locus YDL108W, strain KIN28, active compounds read low): 0.123 (active) | normalized growth (locus YDL132W, strain cdc53, active compounds read low): 0.106 (active) | normalized growth (locus YDL214C, strain PRR2, active compounds read low): 0.103 (active) | normalized growth (locus YDR052C, strain DBF4, active compounds read low): 0.129 (active) | normalized growth (locus YDR054C, strain cdc34, active compounds read low): 0.108 (active) | normalized growth (locus YDR226W, strain ADK1, active compounds read low): 0.113 (active) | normalized growth (locus YDR477W, strain SNF1, active compounds read low): 0.102 (active) | normalized growth (locus YER123W, strain YCK3, active compounds read low): 0.113 (active) | normalized growth (locus YER133W, strain GLC7, active compounds read low): 0.102 (active) | normalized growth (locus YFL009W, strain cdc4, active compounds read low): 0.109 (active) | normalized growth (locus YFL029C, strain CAK1, active compounds read low): 0.0982 (active) | normalized growth (locus YFR003C, strain YPI1, active compounds read low): 0.126 (active) | normalized growth (locus YFR019W, strain FAB1, active compounds read low): 0.104 (active) | normalized growth (locus YFR028C, strain CDC14, active compounds read low): 0.0999 (active) | normalized growth (locus YGR040W, strain KSS1, active compounds read low): 0.107 (active) | normalized growth (locus YGR052W, strain FMP48, active compounds read low): 0.123 (active) | normalized growth (locus YGR092W, strain DBF2, active compounds read low): 0.106 (active) | normalized growth (locus YHR030C, strain SLT2, active compounds read low): 0.135 (active) | normalized growth (locus YHR079C, strain IRE1, active compounds read low): 0.171 (active) | normalized growth (locus YHR082C, strain KSP1, active compounds read low): 0.143 (active) | normalized growth (locus YHR205W, strain SCH9, active compounds read low): -0.000394 (active) | normalized growth (locus YIL147C, strain SLN1, active compounds read low): 0.129 (active) | normalized growth (locus YJL095W, strain BCK1, active compounds read low): 0.141 (active) | normalized growth (locus YJL128C, strain PBS2, active compounds read low): 0.117 (active) | normalized growth (locus YJL157C, strain FAR1, active compounds read low): 0.107 (active) | normalized growth (locus YJR016C, strain ILV3, active compounds read low): 0.0915 (active) | normalized growth (locus YJR066W, strain TOR1 (second series), active compounds read low): 0.0932 (active) | normalized growth (locus YJR066W, strain TOR1, active compounds read low): 0.125 (active) | normalized growth (locus YKL048C, strain ELM1, active compounds read low): 0.115 (active) | normalized growth (locus YKL067W, strain YNK1, active compounds read low): 0.0963 (active) | normalized growth (locus YKL101W, strain HSL1, active compounds read low): 0.106 (active) | normalized growth (locus YKL193C, strain SDS22, active compounds read low): 0.0909 (active) | normalized growth (locus YKL203C, strain TOR2, active compounds read low): 0.104 (active) | normalized growth (locus YLR113W, strain HOG1, active compounds read low): 0.2 (active) | normalized growth (locus YLR133W, strain CKI1, active compounds read low): 0.0997 (active) | normalized growth (locus YLR403W, strain SFP1, active compounds read low): 0.00715 (active) | normalized growth (locus YML070W, strain DAK1, active compounds read low): 0.1 (active) | normalized growth (locus YMR001C, strain CDC5, active compounds read low): 0.093 (active) | normalized growth (locus YMR205C, strain PFK2 (second series), active compounds read low): 0.0958 (active) | normalized growth (locus YMR277W, strain FCP1, active compounds read low): 0.0929 (active) | normalized growth (locus YNL006W, strain LST8, active compounds read low): 0.104 (active) | normalized growth (locus YNL020C, strain ARK1, active compounds read low): 0.101 (active) | normalized growth (locus YNL161W, strain CBK1, active compounds read low): 0.103 (active) | normalized growth (locus YNL183C, strain NPR1, active compounds read low): 0.138 (active) | normalized growth (locus YNL207W, strain RIO2, active compounds read low): 0.0962 (active) | normalized growth (locus YNL222W, strain SSU72, active compounds read low): 0.1 (active) | normalized growth (locus YNL307C, strain MCK1 (second series), active compounds read low): 0.11 (active) | normalized growth (locus YOL078W, strain AVO1, active compounds read low): 0.0939 (active) | normalized growth (locus YOL136C, strain PFK27, active compounds read low): 0.124 (active) | normalized growth (locus YOR061W, strain CKA2, active compounds read low): 0.0948 (active) | normalized growth (locus YOR119C, strain RIO1, active compounds read low): 0.112 (active) | normalized growth (locus YOR231W, strain MKK1, active compounds read low): 0.14 (active) | normalized growth (locus YOR329C, strain SCD5, active compounds read low): 0.104 (active) | normalized growth (locus YPL031C, strain PHO85, active compounds read low): 0.112 (active) | normalized growth (locus YPL153C, strain RAD53, active compounds read low): 0.0949 (active) | normalized growth (locus YPL204W, strain HRR25, active compounds read low): 0.106 (active) | normalized growth (locus YPL209C, strain IPL1, active compounds read low): 0.105 (active) | normalized growth (locus YPL256C, strain CLN2, active compounds read low): 0.178 (active) | normalized growth (locus YPR025C, strain CCL1, active compounds read low): 0.111 (active) | normalized growth (locus YPR106W, strain ISR1, active compounds read low): 0.132 (active) | normalized growth (locus YPR111W, strain DBF20, active compounds read low): 0.149 (active) | normalized growth (strain NNK1, active compounds read low): 0.104 (active) | normalized growth (strain TSCII, active compounds read low): 0.0899 (active)
